Among the data in PubChem BioAssay AID1578 (Sanford-Burnham Center for Chemical Genomics, 2009) are inhibition values, retold here.

Out of some 290,000 compounds screened, about 3,000 (1%) were called active. Cut-off read from the data, not from the text of the source: active = inhibition mostly above about 36% (no sharp cut-off); inactive = mostly below about 34%. The full list was thinned out, with actives kept by preference.

This assay is described as follows: inhibition of NOD1-driven NF-kB reporter – cell-based, luminescence, uHTS, primary screen (AID 1578).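 Note: HEK-293T reporter cells stimulated with the NOD1 agonist gamma-tri-DAP.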 The settings on record: NOD1-driven NF-kB luciferase reporter cells, at 4 µM, active compounds read high. For orientation: In a reporter assay the amount or activity of a reporter protein is the signal.
On to `CN(C)S(=O)(=O)c1ccc(Oc2ccccc2)cc1`, for which the inhibition is -4.6% (inactive).

In the case of `NNc1nc(C(F)(F)F)nc2ccccc12`, the inhibition was -7.9% (inactive).

Turning to `CCOc1ccc(-c2ccc(SCC)nn2)cc1`, the inhibition was -47.8% (inactive).

On to `O=C(Cc1ccccc1F)Nc1nc(-c2cccnc2)cs1`, for which the inhibition is -9.2% (inactive).

For `OCCSc1nc(N2CCOCC2)nc(N2CCOCC2)n1`, the inhibition is -22.8% (inactive).

On to `CCCOc1ccc(OCCCCNC(C)CC)cc1` (centres undefined), for which the inhibition is 0.5% (inactive).

As to `O=S(=O)(c1cccc(-n2cnnn2)c1)N1CCOCC1`, the inhibition was -8.4% (inactive).

As for `CCNc1nc(Oc2ccc(C(=O)OC)cc2)nc(N(C)C)n1`, the inhibition is -15.3% (inactive).

With `Fc1ccccc1NC(=S)NNc1ncc(C(F)(F)F)cc1Cl`, the inhibition is 12.4% (inactive).

As to `Cc1ccc(NC(=O)c2nc(S(=O)(=O)Cc3ccccc3)ncc2Cl)cc1`, the inhibition was 34.5% (inactive).

With `O=C(Nc1scc(-c2cccs2)c1C(=O)O)c1cccs1`, the inhibition is -40.1% (inactive).

Take `O=C(COC(=O)CCC(=O)c1ccc(F)cc1)Nc1ccc(N2CCOCC2)cc1`: the inhibition is -6.3% (inactive).

`O=C(O)c1cccc(NC(=S)N/N=C/c2cccc(O)c2)c1`: the inhibition was -6.8% (inactive).

For `Cc1nc(-c2ccc(C(=O)Nc3cccc(Br)c3)cc2)cs1`, the inhibition is 47.3% (active).

Take `COc1ccc(OC)c(Nc2nc(-c3c(C)nc4ncccn34)cs2)c1`: the inhibition was -9.4% (inactive).

On to `Cc1cc(C(F)F)n2nc(C(=O)Nc3cccc(C(F)(F)F)c3)nc2n1`, for which the inhibition is -25.8% (inactive).

For the compound `COc1ccc(CCn2ccc(O)c(Cc3c(F)cccc3Cl)c2=O)cc1OC`, the inhibition is 55.5% (active).

Consider `Cc1nnc(SCC(=O)c2ccccc2F)n1Cc1ccccc1`, for which the inhibition was -6.1% (inactive).

In the case of `CCOc1ccc(-c2nnc3n2N=C(c2ccc(OC)cc2)CS3)cc1`, the inhibition is 4.9% (inactive).

As for `CC(Sc1cccc[n+]1[O-])C(=O)Nc1ccc([N+](=O)[O-])cc1Cl` (centres undefined), the inhibition is -22.4% (inactive).

As to `CN1C(=O)N(C)c2ccc(C=O)c3cccc1c23`, the inhibition is -32.8% (inactive).

For `COc1cc(CCNC(=O)c2ccccc2NC(=O)C2=C(C)OCCS2)cc(OC)c1OC`, the inhibition is 17.9% (inactive).

Turning to `Cc1cc2ccccn2c1C(=O)c1ccc(C#N)cc1`, the inhibition is 2% (inactive).

Consider `O=c1cc(CNC2CCCCC2)c2ccccc2[nH]1`, for which the inhibition is 11.2% (inactive).

With `Cc1ccc(C(=O)N2CCN(c3ccccc3)CC2)cc1S(=O)(=O)N1CCCC1`, the inhibition was 3.9% (inactive).

`OCCN1CCN(CC(O)COCCOc2ccc(Br)cc2)CC1` (centres undefined): the inhibition was 62.2% (active).

As to `COc1ccc(C)cc1NC(=O)NNC(=O)C(C)Oc1ccc(F)cc1Cl` (centres undefined), the inhibition was -17.8% (inactive).

In the case of `CCCCCCCC(O)CC(CC1CCCCC1)C(=O)NN` (centres undefined), the inhibition is -15% (inactive).

With `CC[n+]1ccc(/C=C/c2c[nH]c3ccccc23)cc1`, the inhibition is 3.8% (inactive).

With `CCn1c(SCC(=O)N/N=C(\C)c2ccco2)nnc1-c1ccccc1`, the inhibition is -25.7% (inactive).

Regarding `O=C(/C=C/Nc1ccccc1Br)c1ccccn1`, the inhibition was 84.5% (active).

Turning to `CCCCn1c2c(c(=N)c3ccccc31)CCC2`, the inhibition was -6.7% (inactive).

In the case of `O=C(Oc1ccc(Cl)c2cccnc12)c1cccc([N+](=O)[O-])c1`, the inhibition is -6.9% (inactive).

Consider `Cc1ccc(-c2nc(N3CCOCC3)sc2C(=O)N2CCOCC2)cc1`, for which the inhibition was -12.2% (inactive).

Consider `Cc1cc(NC(=O)Nc2ccc(Cl)cc2)n(C)n1`, for which the inhibition was -7.2% (inactive).

As to `COc1cccc2cc(C(=O)NCc3ccc(C)cc3)c(=N)oc12`, the inhibition was 18.3% (inactive).

On to `Cc1c(C(=O)O)[nH]c2c1C(=O)CC(c1ccccc1)C2` (centres undefined), for which the inhibition was -0.4% (inactive).

In the case of `C/C=C/Cn1c(SCc2ccccc2)nc2c1c(=O)[nH]c(=O)n2C`, the inhibition was 35% (inactive).

As to `Cc1ccc(-c2nc(CN3CCCC(C(=O)N4CCOCC4)C3)c(C)o2)cc1` (centres undefined), the inhibition was -23.5% (inactive).

As for `CC/C(=N\NC(=S)Nc1cccc(C)c1)c1ccccc1`, the inhibition is 48.5% (active).

Consider `O=C(NC1CCCC1)c1ncn[nH]1`, for which the inhibition was -17.9% (inactive).

In the case of `Cc1ccccc1C1C(=O)c2ccccc2C1=O`, the inhibition is -39.1% (inactive).

Take `CCOC(=O)c1[nH]c2ccccc2c1NC(C)=O`: the inhibition is 2.4% (inactive).

On to `O=C(NCc1ccccc1)C1CCC(CNS(=O)(=O)c2cccs2)CC1` (centres undefined), for which the inhibition was -1.7% (inactive).

Take `CC(=O)c1ccc(OCc2cc(C(=O)NC3CCCCC3)no2)cc1`: the inhibition is -46.8% (inactive).

In the case of `COC(=O)C1C(=O)c2c(C)noc2CC1(C)C` (centres undefined), the inhibition is 64.3% (active).

Turning to `O=C(/C=C/c1ccc(OC(F)F)cc1)Nc1cccc(S(=O)(=O)N2CCOCC2)c1`, the inhibition was -23.1% (inactive).

As to `Cc1cc([N+](=O)[O-])ccc1NC(=O)Nc1ccc(F)cc1F`, the inhibition is -5% (inactive).

Turning to `O=C(O)c1c2c(nc3ccccc13)/C(=C/c1ccc(O)cc1)CC2`, the inhibition is 63.5% (active).

Turning to `COc1ccc(C(=O)/C=C/c2ccccc2C(F)(F)F)cc1`, the inhibition is -21.4% (inactive).

Take `CCCOC1CCCN(C(=O)CCCn2nnnc2CN2CCOCC2)C1` (centres undefined): the inhibition was 10.3% (inactive).

Regarding `Cc1nc(N)ncc1-c1ccc2c(c1)OCO2`, the inhibition is 2.9% (inactive).

Take `N#Cc1c(NC(=O)c2ccccc2Cl)n(Cc2ccccc2)c2nc3ccccc3nc12`: the inhibition was 83.5% (active).

`O=C(/C=C/c1ccccc1)Nc1ccc2c(c1)OCCO2`: the inhibition is -2.7% (inactive).

Regarding `CCOC(=O)C1CCN(CC(O)COCc2cccs2)CC1` (centres undefined), the inhibition was -28.2% (inactive).

As to `O=C(NCCc1ccccc1)C(=O)NCC1OCCN1S(=O)(=O)c1ccc(Cl)cc1` (centres undefined), the inhibition was -1.1% (inactive).

For `CCN1CCN(C(=O)c2cc(COc3ccc4ncccc4c3)on2)CC1`, the inhibition was 26.3% (inactive).

Take `O=C(CCC(=O)N(c1cccc(F)c1)C(C(=O)NC1CCCC1)c1ccncc1)Nc1cccnc1` (centres undefined): the inhibition is -42.2% (inactive).

In the case of `Nc1c(CO)nnn1-c1ccccc1`, the inhibition was 68.7% (active).

For `COc1ccc(-c2nc(CN3CCN(c4ccccc4OC)CC3)c(C)o2)cc1`, the inhibition was -31.1% (inactive).

Take `Cc1ccc(OC(=O)c2ccncc2)c(C)c1`: the inhibition is -45.8% (inactive).

Consider `Clc1ccc2c(NCc3ccco3)ncnc2c1`, for which the inhibition was 16.7% (inactive).

As for `CCOc1cc2c3c(c1)C(C)CC(C)(C)N3C(=O)C2=O` (centres undefined), the inhibition is -0.3% (inactive).

`Cc1cc(C(=O)CSc2nnc3ccccn23)c(C)n1-c1ccccc1`: the inhibition is 82% (active).

As for `Cc1nc2ccc(C(=O)NCc3ccc4c(c3)OCO4)cc2s1`, the inhibition is 11.9% (inactive).

As for `COc1cc2c(cc1OC)C(c1ccc(-c3ccccc3Cl)o1)=NCC2`, the inhibition was 75.2% (active).

Turning to `CC(C(=O)OCC(=O)c1cccc([N+](=O)[O-])c1)N1C(=O)C2C3CCC(C3)C2C1=O` (centres undefined), the inhibition is -8.4% (inactive).

As to `Nc1nnc(/C=C/c2ccccc2)s1`, the inhibition is -41.9% (inactive).

Take `O=C1NC(=O)/C(=C\c2ccc(OCc3cccc(C(=O)O)c3)c(Cl)c2)N1`: the inhibition is -17.1% (inactive).

For `O=C(c1cc(-c2ccc(Cl)cc2)n[nH]1)N1CCN(C(=O)c2ccco2)CC1`, the inhibition was 13.4% (inactive).

`C=CCc1cccc(/C=N/NC(=O)C(C)Nc2cccc(C)c2)c1O` (centres undefined): the inhibition was 53.5% (active).

As to `Cc1ccc(C(NC(=O)N2CCOCC2)=C(Cl)Cl)cc1F`, the inhibition was 32.1% (inactive).

`CCCOC(=O)Cn1cnc2scc(-c3ccc(OC)cc3)c2c1=O`: the inhibition was 41.3% (inactive).

Take `Clc1ccc(CNCC2CCCO2)cc1` (centres undefined): the inhibition was 5.9% (inactive).

Consider `O=C(CN1CC[n+]2c(-c3cccs3)csc21)c1ccc(-c2ccccc2)cc1`, for which the inhibition was 56.9% (active).

Turning to `COc1cc(/C=C(\C#N)C(N)=O)ccc1OS(=O)(=O)c1ccc(C)cc1`, the inhibition was 14.7% (inactive).

As to `Cc1c(CC(=O)NCCCC(=O)O)c(=O)oc2cc3occ(-c4ccccc4)c3cc12`, the inhibition was -6.5% (inactive).

As for `Cc1c(O)nc(SCC(=O)Nc2nccs2)n(-c2ccccc2F)c1=O`, the inhibition was -42.1% (inactive).

As to `CCOC(=O)N/N=C/c1c(C)c(C(=O)c2ccc(F)cc2)n2ccccc12`, the inhibition is 48.9% (active).

For the compound `CC(C)[C@H](NC(=O)[C@@H]1CSC2c3ccccc3C(=O)N21)C(=O)NCc1ccncc1` (some centres undefined), the inhibition was -23.2% (inactive).

Turning to `N#C/C(=C(/O)c1ccc([N+](=O)[O-])o1)c1nc2ccccc2[nH]1`, the inhibition is -7.3% (inactive).

On to `Cc1ccc(NC(=O)CN2CCN(C(=O)C3CCCO3)CC2)c(C)c1` (centres undefined), for which the inhibition is -8.7% (inactive).

`O=C(Oc1ccc2c(-c3ccccc3)cc(=O)oc2c1)C1CCCCC1`: the inhibition was 13.8% (inactive).

Take `CC(OC(=O)c1ccco1)C(=O)Nc1ccc(Cl)cn1` (centres undefined): the inhibition is -26.7% (inactive).

`Fc1ccc(Sc2ccccc2CNC2=NCCN2)cc1`: the inhibition is -4.9% (inactive).

On to `COc1ccc(OCCn2c(NC(=O)c3ccco3)nc3ccccc32)cc1`, for which the inhibition was 9.1% (inactive).

For `O=C(c1ccc2ccccc2c1)N1CCCCC1`, the inhibition is 14.9% (inactive).

`COc1ccc(/C=N/NC(=O)CSCc2ccc([N+](=O)[O-])cc2)cc1OC`: the inhibition is -10.4% (inactive).

With `CCOc1ccc(C(=O)COC(=O)CC)cc1`, the inhibition is -16% (inactive).

As for `COc1ccc(CCCC(=O)N/N=C/c2ccccc2OC)cc1`, the inhibition is -14.1% (inactive).

Take `Cc1ccc(NC(=S)NNc2ncc(C(F)(F)F)cc2Cl)cc1`: the inhibition was 36.4% (inactive).

Turning to `CC(=O)c1c2c3c(c(Br)ccc3n(C)c1=O)C(=O)c1ccccc1-2`, the inhibition is -3.8% (inactive).

In the case of `C=CCn1c(SCc2nc3cc(C(F)(F)F)ccc3c(=O)[nH]2)nc2sc(CC)cc2c1=O`, the inhibition is -9.3% (inactive).

On to `O=C(O)C1CCCN1c1ncccc1[N+](=O)[O-]` (centres undefined), for which the inhibition was -20.8% (inactive).

Consider `CSCc1cc(N2CCOCC2)nc(SCc2ccc(Cl)c(Cl)c2)n1`, for which the inhibition is -11.4% (inactive).

For the compound `COC(=O)c1c(NC(C)=O)sc(C(=O)N2CCOCC2)c1C`, the inhibition was -4.7% (inactive).

Regarding `COc1cc(/C=C2\C(=O)ON=C2c2ccccc2)cc(Br)c1O`, the inhibition was 13.8% (inactive).

Regarding `COc1ccc(CN(C)c2nc(-c3cccnc3)nc3ccccc23)cc1OC`, the inhibition was 36.1% (inactive).

Turning to `COCCn1c(=NC(=O)/C=C/c2ccccc2)sc2cc(NC(C)=O)ccc21`, the inhibition was -16.2% (inactive).

As a reminder, the inhibition is the relative decrease from the control value, in per cent.
